Screening data as filed in PubChem BioAssay.
SMN2 splice enh: enhancers of SMN2 splice variant expression. HEK293 SMN2-luciferase splicing reporter, luminescence, 30-36 h. Potency, µM (highest dose often 46.1 µM), without a hit: top-dose activity change, positive = activation, usual class: activators. 210,000 compounds, 2.8% hits. AID 1458; also: % of control where 0% means no effect; nearly all actives have a fitted effect of over 55% in size
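qHTS luciferase splicing reporter: luminescence rises when SMN2 exon 7 is included in transfected HEK293 cells. Compound exposure lasted 30-36 h at 37C, with 4.5 mM final sodium butyrate as control, followed by a ONE-Glo read.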
FLuc counter: counter-screen for miR-21 project: firefly luciferase inhibitors or activators; P08659; purified FLuc, Km substrates, luminescence inhibition; 360,000 compounds, 6.9% hits; AID 588342; Potency, µM (doses to about 57.5 µM), without a hit: at the highest dose activity change, negative = inhibition, usual class: inhibitors;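 also: plate controls were vehicle for no effect and reference inhibitor for full effect; nearly all actives have a fitted effect of over 55% in size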
Target sequence (P08659 whole entry, looked up): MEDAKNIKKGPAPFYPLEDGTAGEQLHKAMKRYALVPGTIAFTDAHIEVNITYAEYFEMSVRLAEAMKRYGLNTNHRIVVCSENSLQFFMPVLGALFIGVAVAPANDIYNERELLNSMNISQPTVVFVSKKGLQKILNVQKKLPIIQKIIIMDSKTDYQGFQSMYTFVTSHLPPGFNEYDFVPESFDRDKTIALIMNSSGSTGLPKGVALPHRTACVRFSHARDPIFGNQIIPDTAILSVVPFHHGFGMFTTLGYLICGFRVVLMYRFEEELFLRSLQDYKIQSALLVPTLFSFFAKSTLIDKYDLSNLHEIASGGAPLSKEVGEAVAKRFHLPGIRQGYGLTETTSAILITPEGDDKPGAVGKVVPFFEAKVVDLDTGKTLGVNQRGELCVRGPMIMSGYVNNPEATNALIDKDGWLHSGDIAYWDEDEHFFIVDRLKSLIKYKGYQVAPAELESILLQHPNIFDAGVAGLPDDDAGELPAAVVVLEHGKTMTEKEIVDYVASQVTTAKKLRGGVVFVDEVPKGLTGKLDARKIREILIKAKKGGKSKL
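Purified P. pyralis luciferase, 10 nM final, with Km-level 10 uM D-luciferin and 10 uM ATP in 50 mM Tris acetate pH 7.5, 10 mM Mg acetate, 0.01% Tween-20, 0.05% BSA; 6-point qHTS titration about 60 µM downward; luminescence read.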
NPC1 promoter act: NPC1 promoter activation. AID 485313. Huh7 NPC1 promoter luciferase reporter, 24 h. 320,000 compounds, 2.4% hits. Potency, µM (top dose mostly 9.22 µM), for inactives: top-dose activation, actives largely listed as activators; also: % of control where 0% means no effect; nearly all actives have a fitted effect of over 60% in size
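Huh7 reporter cells (NPC1 promoter driving luciferase) are dosed with compound for 24 h at 37 °C, 5% CO2; luciferase detection reagent is then added and luminescence measured after 10 min at ambient temperature.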
Rab9 promoter act: Rab9 promoter activation; 320,000 compounds, 2.8% hits; Potency, µM (top dose mostly 9.22 µM), inactives show top-dose activation, negative = inhibition, hits mostly activators; Huh7 Rab9 promoter-luciferase reporter, luminescence, 24 h; also: % of control where 0% means no effect; nearly all actives have a fitted effect of over 60% in size
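Using Huh7 cells stably transfected with Rab9 promoter–luciferase, compounds were incubated 24 h at 37 °C, 5% CO2; luciferase luminescence was read 10 min after reagent addition.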
ELG1 repair inh: ELG1-dependent DNA repair inhibition; HEK293T ELG1-luciferase reporter, luminescence, 16 h; DNA damage induced by 5-fluorouridine; Potency, µM (highest dose often 46.1 µM), inactives show at the highest dose activity change, negative = inhibition, most hits filed as inhibitors; 330,000 compounds, 2.3% hits; AID 504467; also: % is scaled to controls: 0 for no effect and ±100 for the full control effect; nearly all actives have a fitted effect of over 55% in size
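HEK293T cells expressing luciferase-tagged ELG1 (2,000/well) received 5-Fluorouridine plus compound or DMSO for 16 hr at 37 °C. Luciferase was read by ONE-Glo luminescence after 30 min at room temperature.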
ELG1 genotox: induces genotoxicity in HEK293T cells with luciferase-tagged ELG1; HEK293T ELG1-luciferase reporter, luminescence, 16 h; Potency, µM (titrated, usually from 46 µM), without a hit: top-dose activity change, positive = activation, actives largely listed as activators; 330,000 compounds, 1.3% hits; AID 504466; also: % of control where 0% means no effect; nearly all actives have a fitted effect of over 60% in size
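Quantitative HTS format in 1536-well plates. HEK293T ELG1-luciferase reporter cells receive test compound and are incubated 16 hr at 37 °C, 5% CO2; ONE-Glo added, 30 min room temperature, then luminescence read.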
The depositor's hits bear a star; u = inconclusive; x = no result shown; ! = repeats disagree; [ ] = dose if it differs, or a comment. Most compounds without a hit are left out; they make up all but 9.2% or so of the library. Calls follow the shape of the dose curve; as a rule, active = well fitted curve in the direction sought with a large enough effect; inconclusive = small, poorly fitted or top-dose-only effect, or another doubt; inactive = no such curve, though single readings can be large; an effect the other way counts as inactive or inconclusive. Potency is read from the fitted curve at half-maximal effect.

SMILES	SMN2 splice enh	FLuc counter	NPC1 promoter act	Rab9 promoter act	ELG1 repair inh	ELG1 genotox
COc1ccc(C(=O)Nc2cc(C)on2)cc1OC	x	-6%	-3%	2%	18%	16%
Cc1ccc(C(=O)COC(=O)CCNS(=O)(=O)c2ccccc2F)cc1	x	x	x	x	0%	-1%
Cc1ccc(CNC(=O)CC2Oc3ccccc3NC2=O)cc1 (centres undefined)	-1%	-1%	x	x	x	x
COc1cc(/C=C2\SC(c3ccc(C)cc3)=NC2=O)cc(OC)c1O	27%	6.7µM*	-2%	-18%	-4%	3%
O=C(N/N=C/c1ccoc1)c1cc(O)cc(O)c1	x	u	-4%	2%	u	0%
COc1ccc(C2NCCc3c2[nH]c2ccccc32)cc1CSc1nc2ccccc2s1 (centres undefined)	-51%	-13%	5%	-1%	u	-7%
O=C(Nc1cccc(Cl)c1)Nc1cccc(C(=O)O)c1	x	0.48µM*	0.32µM*	0.35µM*	u	-2%
CCOc1ccc(C(=O)NCCc2ccccc2)cc1	3.5µM*	1.1µM*	0.4µM*	0.32µM*	u	0.58µM*
O=C(Nc1ccc(F)c(Cl)c1)NC1CC1	x	-3%	-1%	13%	-16%	0%
CCOc1ccc(/C=C/C(=O)c2ccc(-c3ccccc3)cc2)cc1	-20%	-8%	2%	-5%	3%	-5%
CC(C)OC(=O)c1c2c(n3ccccc13)C(=O)c1ccccc1C2=O	1%	-7%	-3%	19%	18µM*	-4%
CCN1C(=NCCc2c[nH]c3ccccc23)N[C@@H](c2ccccc2)[C@H](C(=O)OC)[C@H]1C	x	0%	-3%	0%	-21%	-3%
COC(=O)c1ccc(OC(=O)c2ccccc2F)cc1	-4%	13µM*	1%	-2%	u	2%
COC(=O)[C@@]1(Cc2ccccc2)[C@H]2c3cc(C(=O)N(C)C)n(Cc4c(CO)[nH]cc(C)c4=O)c3C[C@H]2CN1C(=O)c1ccccc1	0%	x	x	x	x	x
Cc1cc(C(=O)N/N=C/c2ccc([N+](=O)[O-])cc2)c(C)o1	3%	27µM*	11%	11%	u	7%
Cc1ccc(NC(=O)C2CC(=O)N(c3ccc(OC(C)C)cc3)C2)cc1 (centres undefined)	-2%	-5%	x	x	x	x
CC(C)Cn1c(N)c(C(=O)COC(=O)c2cc(F)cc(F)c2)c(=O)n(C)c1=O	-20%	-1%	-4%	-2%	18µM*	-8%
Cc1ccc(S(=O)(=O)N2CCCc3cc(NC(=O)c4c(F)cccc4F)ccc32)cc1	x	-1%	-4%	0%	23µM*	-2%
O=C(Nc1ccc(Nc2ccccc2)cc1)c1ccccc1F	x	12µM*	u	u	u	u
COc1ccc(-c2nc3ncnn3cc2C)cc1F	x	0%	0%	10%	2%	4%
CCOC(=O)N/N=C/C(Cl)=C/c1ccccc1	u	17µM*	u	u	u	u
Cc1cccc(CN2CCC(CNC(=O)c3c(C)oc4ncnc(N5CCCCC5)c34)CC2)c1	x	-1%	x	x	x	x
Cc1ccc(NC(=O)/C(C#N)=C/c2ccccc2Cl)cc1C	-7%	11µM*	x	x	x	x
CCOc1ccc(C(=O)Nc2ncccc2Cl)cc1	x	15µM*	u	u	u	u
Cc1nc2cc(NC(=O)c3ccc([N+](=O)[O-])s3)ccc2s1	x	3.8µM*	19%	u	u	u
SMILES	SMN2 splice enh	FLuc counter	NPC1 promoter act	Rab9 promoter act	ELG1 repair inh	ELG1 genotox
Cc1ccccc1C(=O)Nc1cccc(OCc2cc(=O)n3c4c(sc3n2)CCCC4)c1	-2%	u	x	x	x	x
O=C(COc1ccccc1Cl)NC(=O)NC1CCCCC1	x	u	8%	-3%	u	5%
COc1cccc(C(=O)NCCc2csc(-c3ccc(Cl)cc3)n2)c1	x	21µM*	x	x	x	x
O=C(C1CCCN(S(=O)(=O)c2ccc(F)cc2)C1)N1CCCC1 (centres undefined)	-4%	1%	11%	-4%	11%	0%
C/C(=N\NC(=O)CC#N)c1ccc(Oc2ccccc2)cc1	-13%	-3%	-5%	-1%	u	-3%
Cc1ccc(Cl)cc1N1CCN(S(=O)(=O)c2ccc3c(c2)CC(C)N3C(=O)C2CCC2)CC1 (centres undefined)	x	-9%	x	x	x	x
O=C(NCc1cccs1)C(=O)NCC(c1ccco1)N1CCN(c2ccccc2F)CC1 (centres undefined)	-20%	-2%	-4%	-6%	18µM*	-11%
CCCCOc1ccc(-c2ncc(N)cn2)cc1	x	6.7µM*	1.8µM*	2.8µM*	u	u
CN1C(=O)C(C)(C)c2cc(S(=O)(=O)N3CCCC(C(=O)NCc4ccc(Cl)cc4)C3)ccc21 (centres undefined)	x	-2%	0%	-4%	15µM*	-6%
NC(=O)CCCCn1ccc(NC(N)=NCC(F)(F)F)n1	-11%	x	x	x	x	x
Cc1cccc(C)c1OCC(=O)Nc1ccc2c(c1)OCCO2	x	u	13%	17%	u	u
CCc1ccc(NC(=O)CSc2nc3n[nH]c(C)c3c(=N)n2-c2cccc(OC)c2)cc1	1%	-1%	-7%	-6%	10µM*	3%
CC1=CC(=O)C2C(C)(C)CCC[C@@]2(C)[C@@]1(O)CCc1ccoc1 (some centres undefined)	6%	x	x	x	x	x
Cc1cc(-c2ccccc2)n2nc(-c3ccc(Cl)cc3)cc2n1	x	-2%	x	x	x	x
Cc1cccc(-n2c(SCC(=O)N3CC(=O)Nc4ccccc43)nc3ccccc3c2=O)c1	1%	-1%	-5%	-8%	u	-5%
S=c1[nH]c2ccc(Cc3ccc4[nH]c(=S)[nH]c4c3)cc2[nH]1	x	-15%	-6%	4%	u	5%
COc1ccc(-c2cc(C(=O)N3CCOCC3)no2)cc1	x	1.5µM*	0.35µM*	0.45µM*	u	0.41µM*
CCc1ccc(S(=O)(=O)Nc2cccc(-c3ccc4nnc(C)n4n3)c2)s1	x	-1%	-8%	-1%	0%	14%
COc1cc(/C=C(\C#N)C(=O)Nc2cccc3ncccc23)ccc1O	3%	0%	-4%	0%	-2%	0%
C=C(COC)C1=CCC(C(=O)OC)(C(=O)OC)[C@@H](C[N+](=O)[O-])c2ccccc21	20%	x	x	x	x	x
O=C(c1ccc(S(=O)(=O)c2cccc(Cl)c2)c([N+](=O)[O-])c1)N1CCN(c2ccccn2)CC1	-85%	6%	1%	-1%	18µM*	-13%
